Data from ChEMBL document CHEMBL3988442, “University of Dundee, Small-Polar-MMV Screening Library” (2021).
Screen size: about 69,000 compounds; about 420 (0.61%) showed an effect of 50% or more. Many of the other results were omitted from the sample, so strong results are more common in it than they were.

Biological target: T1, Histidine--tRNA ligase (Leishmania infantum) (UniProt A4I591)
T1 sequence (whole entry): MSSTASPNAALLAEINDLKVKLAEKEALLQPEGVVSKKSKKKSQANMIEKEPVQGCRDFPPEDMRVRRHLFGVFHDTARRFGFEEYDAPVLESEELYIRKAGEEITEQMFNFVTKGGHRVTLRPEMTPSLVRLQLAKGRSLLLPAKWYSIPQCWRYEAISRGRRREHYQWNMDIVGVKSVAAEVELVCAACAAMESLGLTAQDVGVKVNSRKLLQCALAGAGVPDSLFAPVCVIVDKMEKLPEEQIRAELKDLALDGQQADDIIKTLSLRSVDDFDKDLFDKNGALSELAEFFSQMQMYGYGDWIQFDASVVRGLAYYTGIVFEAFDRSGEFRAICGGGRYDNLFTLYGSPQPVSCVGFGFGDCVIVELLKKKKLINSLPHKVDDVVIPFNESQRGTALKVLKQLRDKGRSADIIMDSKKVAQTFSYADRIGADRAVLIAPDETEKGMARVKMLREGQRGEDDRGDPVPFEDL
Test: Leishmania infantum Histidine tRNA synthetase (LdHisRS)
Assay type: functional
Design: scale not given: in the data most compounds retested in dose-response had high values
Details: 30 µM

SMILES	Percent Effect
Cc1cc(-c2nn(C)c(Cl)c2CN2Cc3ccccc3C(O)C2)no1 (stereo unspecified)	66.7%
Cc1nc(-c2ccc(CC(=O)N3CCNC(=O)C3)cc2)cs1	-9.09%
O=C(Cc1ccco1)N1C[C@H]2CCC[C@@]2(COCC2CC2)C1	20%
Cn1nc2c(cc1=O)CN(Cc1nc(C(C)(C)C)no1)CC2	82.4%
COC[C@@]12CC[C@@H](N3CCOCC3)C[C@H]1CCN(c1ncccc1Cl)C2	22.9%
COc1ccc(Oc2nccc3occc23)cc1CN1CCCC1	58.1%
NC(=O)CN1C(=O)CO[C@H]2CN(Cc3ccc(Cl)cc3)C[C@H]21	10.8%
NC[C@H]1CC[C@H](C(NC(=O)c2ccccc2)c2ccccn2)CC1 (stereo partly specified)	22.9%
COCCN1CC[C@@H]2O[C@@H](COCC(=O)N3CCCC3)CC[C@@H]21	17.1%
COc1cccn(CC(=O)N(C)CCC2CCOCC2)c1=O	91.2%
COc1ccc(C(NCc2ccc(C#N)cc2)C2CC2)cc1 (stereo unspecified)	29.1%
Cc1occc1C(=O)N1C[C@@H](OCc2cccnc2)[C@H]2OCCC[C@@H]21	28.2%
Cc1cc(CC(C)Nc2nc(-c3cccnc3)nc3c2CNC3)[nH]n1 (stereo unspecified)	22.9%
Cc1nc(CN2CCc3nc(NC(C)C)nc(C)c3C2)cs1	47.9%
CCC(=O)Nc1ccc2c(c1)C1(CCOCC1)CN2CCOC	46%
CO[C@H]1CCN(C(=O)c2ccsc2)[C@@H]2CN(CC3CC3)C[C@H]12	5.77%
O=C(c1cc(-c2ccco2)nc2c(Cl)cccc12)N1C[C@H]2CNC[C@H]2C1	53.3%
CCOC(=O)[C@]12CCCN(Cc3nccs3)C[C@H]1CN(C(C)=O)C2	10.7%
COC[C@@H]1CC[C@H]2[C@H](CCN2S(=O)(=O)c2cccc(F)c2)O1	2.65%
CCN(Cc1nc2c(cnn2C)c(=O)[nH]1)Cc1ccco1	15.7%
Cc1ccc(CN2CC[C@@H]3OCCN(Cc4ccncc4)[C@H]3CC2)s1	15.1%
CS(=O)(=O)CCn1ccc(NC(=O)Cc2cccc(Cl)c2)n1	15.3%
Cn1nc2c(cc1=O)CN(Cc1nc(-c3cccs3)no1)CC2	20.3%

SMILES	Percent Effect
Cc1cc(CN2CCN(CC3CC3)[C@@H]3CS(=O)(=O)C[C@@H]32)cc(C)c1O	8.33%
CN1CCCC(Cc2ccnc3ccncc23)CC1 (stereo unspecified)	0%
CN1C(=O)[C@H]2CC[C@@H]1CN(C(=O)c1nnc3n1CCCCC3)C2	17.8%
COc1ccccc1CN1C(=O)O[C@@H]2CN(Cc3cccc(C)n3)C[C@@H]21	-1.67%
CCOC1CCN(C(=O)Nc2ccc(=O)n(C)c2)CC1	114%
CN(C(=O)c1ccccn1)c1nc2c(s1)CCc1c-2cnn1C	103%
CCn1ncc(-c2cc(C(F)(F)F)nc(N3CCC(N)CC3)n2)c1C	15.1%
c1ccc(O[C@H]2C[C@@H]3CN(Cc4cnccn4)C[C@@H]3C2)cc1	15.9%
Cc1ccc(N2CCCC3(COCCN(c4nccs4)C3)C2)nn1 (stereo unspecified)	11.4%
OC1CCN(Cc2c(-c3ccco3)[nH]c3ncccc23)CC1	30.4%
CNC(=O)[C@H]1CC[C@@H]2[C@@H](CCN2c2ncccn2)O1	14%
c1cc(-c2ccc3c(c2)CCC32CCN(c3nncs3)CC2)co1	75.8%
CNc1[nH]nc(N)c1NC(=O)c1ccccc1	87.5%
CCCN1C[C@H]2CC[C@@H]1CN(Cc1cccc(-n3cccn3)c1)C2	14.2%
CC(=O)N1CCO[C@@H]2CN(Cc3cccc(Cl)c3)C[C@@H]2C1	15.3%
NC(=O)C1CCCN(Cc2c(-c3ccco3)[nH]c3ncccc23)C1 (stereo unspecified)	55.6%
Fc1cccc(CN2CCC(c3cc4ncccc4cn3)CC2)c1F	29.6%
Cc1cc2nc(SCC(=O)N3CCCC3)n(C)c(=O)c2[nH]1	5.26%
Cn1cc(NC(=O)c2ccccn2)cc(Cl)c1=O	10.3%
Cn1cccc1C(=O)N[C@@H]1CN(Cc2ccsc2)[C@@H]2COC[C@@H]21	20%
Cc1cc(C)cc(N2CCN(Cc3cccc(CCN)c3)CC2=O)c1	8.2%
CSCCCN1C(=O)CC[C@H]2CN(Cc3ncc[nH]3)CC[C@H]21	1.33%
CC(C)(C)c1nc2cc(NC(=O)Cn3ccc(=O)[nH]c3=O)ccc2o1	14%

SMILES	Percent Effect
COc1ncccc1CN1C[C@@H]2COC[C@]2(COc2cccnc2)C1	20.5%
COCCc1ncc(-c2c(C#N)c(N)nc3c2CCc2[nH]ccc2-3)cn1	103%
Cc1noc(C[C@@H]2COC[C@H]3CN(S(=O)(=O)C4CC4)C[C@@H]23)n1	12.8%
Nc1cccnc1N1CCCCCC1	58.3%
CCn1nc2c(cc1=O)CN(CCCN1CCCC1=O)CC2	30.7%
CC(C)[C@H](NS(C)(=O)=O)C(=O)NCc1cc(-c2ccccc2)n[nH]1	17.1%
C[C@@H]1C[C@H]2CN(C(=O)c3ccncn3)C[C@H]2O1	-2.56%
Cc1cc(=O)n(CC(=O)Nc2cccc(Cl)c2)nc1C	2.4%
Cc1cc(NC(=O)CCc2ccsc2)n(C)n1	18.3%
Cc1ccc(-c2ncc(C(=O)N3CCCN4CCC[C@H]4C3)c(O)n2)cc1	11%
O=C(NCCc1ccncc1)[C@@H]1CC[C@@H]2[C@@H](CCN2Cc2ccco2)O1	20%
O=C(c1ccoc1)N1C[C@@H]2OCCN(c3ncccn3)[C@@H]2C1	15.3%
COc1cc(F)c(S(=O)(=O)Nc2cnc(O)cc2C)cc1OC	97.6%
Cn1ccnc1Sc1ccc(S(N)(=O)=O)cn1	10.3%
Cn1cnc2c1CCN(Cc1nc(COc3ccc(F)cc3)no1)C2	-98.5%
CS(=O)(=O)N1C[C@H]2CCCN(Cc3cccs3)[C@H]2C1	5.26%
CC(=O)N1CC[C@H]2OCC[C@@H](C(=O)NCc3ccco3)[C@@H]2C1	10.1%
c1csc(C2(NCc3csc(C4CC4)n3)CCCC2)n1	51.6%
COCCN1C[C@H]2CC[C@@H]1CN(Cc1cc(=O)c3cc(C)ccc3[nH]1)C2	40.6%
Cc1csc(CN2C[C@@H]3COC[C@]3(C(=O)NCc3ccco3)C2)n1	7%
Nc1nc(CC(=O)N2CCCC(CCc3cccc(F)c3)C2)cc(=O)[nH]1 (stereo unspecified)	78.3%
O=C(NCC1CC1)[C@H]1C[C@@H]2CN(S(=O)(=O)Cc3ccccc3)C[C@H]1O2	-0.73%
O=C(NCCNc1ncccn1)c1ccc(Br)cc1	18.4%

SMILES	Percent Effect
Cc1ncsc1CN1C[C@@H]2COC[C@]2(CNC(=O)c2ccccc2)C1	20.5%
COCCNC(=O)[C@H]1CN(Cc2scnc2C)C[C@H]2OCC[C@@H]12	13.3%
COc1ccc(C(=O)N2CCN(c3cc(CCN)nc(C)n3)CC2)cc1	50.4%
Cn1nc2c(cc1=O)CN(CC(=O)Nc1cc(C(C)(C)C)no1)CC2	112%
COCCN1CCC(C)(c2cc(O)[nH]n2)CC1	50%
CO[C@@H]1CN(S(=O)(=O)c2cn(C)cn2)[C@@H]2CCCO[C@@H]21	17.2%
COc1ccc(CN2CCO[C@@H]3C[C@@H](C(=O)NC(C)C)C[C@H]32)cc1	25%
c1cc(-c2ccc3c(c2)C2(CCNCC2)CC3)ccn1	13.8%
CC(Nc1nc(-c2ccccc2)nc2c1CCNCC2)c1nccs1 (stereo unspecified)	19.7%
CN(C(=O)CN1CCc2nn(C)c(=O)cc2C1)c1nccs1	65.9%
O=C1NCCN1C1CCCN(Cc2coc(-c3cccs3)n2)C1 (stereo unspecified)	13.4%
Cc1[nH]/c(=N\C(=O)c2csc(NCC(C)C)n2)sc1C	20.9%
CCC1=N[C@@]2(CC[C@@H]3CN(CC(C)C)C[C@@H]32)C(=O)N1	11.1%
NC(=O)c1cnc2n1CCN(C(=O)c1ccc(-c3cc[nH]n3)cc1)C2	14.9%
Cc1nc(N2CCCC2)nc2c1CCN(C(=O)C1CCC1)CC2	51.3%
N#Cc1cccc(CN2CC[C@@H]3CN(c4ncccn4)CCO[C@@H]3C2)c1	-0.901%
Cc1c(CN2CCOCC2)c(O)n(CCc2ccccc2)c(=O)c1C#N	60.5%
Cc1ccc(N2CCCC(NCc3ccc(C)s3)C2)nn1 (stereo unspecified)	12.3%
CCC1=N[C@@]2(CC[C@@H]3CN(Cc4ccc(Cl)cc4)C[C@@H]32)C(=O)N1	3.01%
CCCn1nc2c(cc1=O)CN(C(C)C(=O)Nc1nccs1)CC2 (stereo unspecified)	17.9%
Cc1nc2ccc(C(=O)N3CCn4c(C)nnc4C3)cc2nc1C	21%
COc1cc(N2C[C@H](C(=O)NC3CC3)[C@@H]3CCO[C@@H]3C2)ncn1	3.23%
NC(=O)c1ccc(N2CCCCC2)c(NC(=O)c2cc(F)ccc2F)c1	18.3%

SMILES	Percent Effect
Cc1ccc(N2CCc3sc(C(=O)NCCN4CCCC4)cc32)nn1	8.33%
Cc1noc(C)c1CNc1cccc(C(=O)N(C)c2ccccc2)c1	-0.855%
Cc1cccc(C)c1OCC(=O)Nc1cccn(C)c1=O	21%
O=C([C@@H]1COC[C@H]2CN(C3CCOCC3)C[C@H]21)N1CCOCC1	30.6%
CCn1ncnc1C1CC(=O)NCc2nc(N3CCCC3)sc21 (stereo unspecified)	15.7%
O=C(NC1CC1)[C@H]1C[C@H]2OCC[C@H]2N(Cc2ccc(F)cc2)C1	2.78%
COc1ccccc1C1(CNCc2ccc(C#N)cc2)CCOCC1	60.4%
CN(C)C(=O)N1C[C@@H]2COC[C@]2(CNS(C)(=O)=O)C1	4.51%
O=C(CSc1ccccc1)N1C[C@H]2CC[C@@H]1CN(Cc1ccncc1)C2	12.9%
Cc1nnc([C@@H]2CC[C@@H]3[C@@H](CCN3C3CCOCC3)O2)o1	2.63%
O=C1NCCN1C1CCN(Cc2coc(-c3ccc(F)cc3)n2)CC1	9.82%
CCOc1ccc(C(=O)N2C[C@H]3CC[C@@H]2CN(C)C3)cc1OCC	15.1%
COC[C@@]12CCO[C@@H]1CCN(C(=O)Cc1cccc(F)c1)C2	19.4%
CC(C)C(=O)N1CC[C@H]2N(C)CC[C@@]2(C(=O)Nc2cccnc2)CC1	8.11%
CN(C)c1nc(CNC(=O)Nc2cccc([S+](C)[O-])c2)cs1 (stereo unspecified)	27.1%
Cc1ccc(CN2CC[C@H]3[C@H]2CCN3S(C)(=O)=O)s1	20%
COc1ccc(C(C)C)cc1C1CC(=O)NCc2nc(N(C)C)sc21 (stereo unspecified)	31.2%
CCOCC(=O)N1C[C@@H]2CC[C@H](Oc3ccccc3)[C@@H]2C1	26.3%
O=C(c1cnnn1-c1ccccc1)N1CCCC(c2ccn[nH]2)C1 (stereo unspecified)	15.7%
